Test results published in PubChem BioAssay (EPA / NIEHS).
Records with an inconclusive call do not appear. The source made the active and inactive calls. The calls were made as follows, unless noted: active = hit-call score of the fitted dose curve at least 0.9, where 1 is the maximum; inconclusive = response in the unintended direction; inactive = score below 0.9.

Tests used:
[1] = molecular target: Estrogen receptor beta (Homo sapiens) (UniProt Q92731); test: OT_ER_ERbERb_1440: Odyssey Thera (OT) 24-hour HEK293T Protein-Complementation Assay for Estrogen Receptor-beta/-beta Homodimer (AID 2283380);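 also: scored as signal increase over DMSO baseline for both agonists and antagonists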
Estrogen receptor beta (Homo sapiens), sequence (Q92731 whole entry, looked up, the tested form may be a part): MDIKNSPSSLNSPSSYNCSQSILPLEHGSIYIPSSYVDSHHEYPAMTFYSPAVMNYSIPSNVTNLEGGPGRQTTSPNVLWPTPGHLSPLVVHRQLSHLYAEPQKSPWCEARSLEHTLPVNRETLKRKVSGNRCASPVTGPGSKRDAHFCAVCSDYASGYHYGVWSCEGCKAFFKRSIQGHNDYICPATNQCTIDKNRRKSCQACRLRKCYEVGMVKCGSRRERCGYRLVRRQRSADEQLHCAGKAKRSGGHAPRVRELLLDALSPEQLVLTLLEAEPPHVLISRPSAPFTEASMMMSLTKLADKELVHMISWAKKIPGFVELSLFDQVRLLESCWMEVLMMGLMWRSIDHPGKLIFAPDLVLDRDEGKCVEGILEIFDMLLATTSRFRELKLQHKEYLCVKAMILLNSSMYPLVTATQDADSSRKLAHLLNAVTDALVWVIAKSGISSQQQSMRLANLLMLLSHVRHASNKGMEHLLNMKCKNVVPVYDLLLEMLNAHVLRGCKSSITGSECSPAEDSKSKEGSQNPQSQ
Outline: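 HEK293T cells stably expressing ER beta LBD (aa 310-547) homodimer fragment-complementation reporter, dosed 24 h. Cells formaldehyde-fixed, Draq5-stained; gain in nuclear (agonist) or nuclear plus cytoplasmic (antagonist) fluorescence versus DMSO read by laser scanning cytometry.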

[2] = molecular target: Estrogen receptor (Homo sapiens) (UniProt P03372); test: OT_ERa_GFPERaERE_0480: Odyssey Thera (OT) 8-hour HeLa Transcription Induction Assay for Estrogen Receptor (AID 2283381; active = hit-call score of the fitted dose curve at least 0.9, where 1 is the maximum; inactive = score below 0.9)
Estrogen receptor (Homo sapiens), sequence (P03372 whole entry, looked up): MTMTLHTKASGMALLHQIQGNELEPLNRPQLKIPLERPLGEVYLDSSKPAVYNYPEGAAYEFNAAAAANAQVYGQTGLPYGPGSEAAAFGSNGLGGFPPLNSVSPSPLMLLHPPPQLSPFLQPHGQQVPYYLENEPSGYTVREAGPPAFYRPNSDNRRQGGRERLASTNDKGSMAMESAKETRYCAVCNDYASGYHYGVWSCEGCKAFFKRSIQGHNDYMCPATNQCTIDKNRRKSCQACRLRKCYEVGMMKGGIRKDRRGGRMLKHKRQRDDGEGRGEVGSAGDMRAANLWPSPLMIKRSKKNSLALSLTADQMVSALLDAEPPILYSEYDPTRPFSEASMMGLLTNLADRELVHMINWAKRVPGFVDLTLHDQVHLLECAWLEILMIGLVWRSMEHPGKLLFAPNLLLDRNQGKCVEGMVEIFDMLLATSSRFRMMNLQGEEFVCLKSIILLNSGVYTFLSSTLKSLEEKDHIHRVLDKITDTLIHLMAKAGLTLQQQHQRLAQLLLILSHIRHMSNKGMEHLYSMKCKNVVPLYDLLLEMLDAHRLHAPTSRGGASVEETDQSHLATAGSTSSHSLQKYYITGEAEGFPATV
Outline: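 Fluorescence microscopy with high-content image analysis measures ERE-driven GFP induction in HeLa cells at 8 h post-dose. Increases fitted against DMSO baseline.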

[3] = molecular target: Estrogen receptor (Homo sapiens) (UniProt P03372); test: OT_ERa_GFPERaERE_0120: Odyssey Thera (OT) 2-hour HeLa Transcription Induction Assay for Estrogen Receptor (AID 2283382)
Outline: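 Fluorescence-microscopy images of the GFP-ERα/ERE reporter, scored by high-content image algorithms, give the readout. HeLa exposure lasted 2 h, and only signal increase over DMSO was fitted.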

[4] = molecular target: Bile acid receptor (Homo sapiens) (UniProt Q96RI1); test: OT_FXR_FXRSRC1_0480: Odyssey Thera (OT) 8-hour HEK293T Protein-Complementation Assay for Farnesoid X receptor/SRC-1 Co-activator (AID 2283383)
Bile acid receptor (Homo sapiens), sequence (Q96RI1 whole entry, looked up, the tested form may be a part): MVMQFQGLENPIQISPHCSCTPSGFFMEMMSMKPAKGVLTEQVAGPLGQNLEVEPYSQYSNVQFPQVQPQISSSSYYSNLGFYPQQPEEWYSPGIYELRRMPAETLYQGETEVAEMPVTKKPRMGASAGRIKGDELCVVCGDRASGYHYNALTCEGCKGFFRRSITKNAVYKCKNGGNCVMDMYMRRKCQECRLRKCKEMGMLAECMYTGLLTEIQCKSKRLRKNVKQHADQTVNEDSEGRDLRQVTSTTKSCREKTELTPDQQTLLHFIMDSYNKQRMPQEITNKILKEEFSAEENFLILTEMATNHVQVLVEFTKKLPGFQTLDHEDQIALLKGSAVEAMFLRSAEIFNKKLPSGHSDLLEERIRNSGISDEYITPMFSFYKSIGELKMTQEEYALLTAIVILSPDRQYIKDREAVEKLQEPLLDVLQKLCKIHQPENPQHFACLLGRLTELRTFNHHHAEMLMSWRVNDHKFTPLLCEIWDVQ
Outline: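 Binding of FXR to coactivator SRC-1 was read as fluorescence from a reconstituted split reporter in HEK293T cells, 8 h after chemical addition. Only increases in signal versus DMSO were fit.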

[5] = molecular target: Retinoic acid receptor RXR-alpha (Homo sapiens) (UniProt P19793); test: OT_NURR1_NURR1RXRa_0480: Odyssey Thera (OT) 8-hour HEK293T Protein Complementation Assay for Nurr1/retinoid X receptor (RXR) (AID 2283385)
Retinoic acid receptor RXR-alpha (Homo sapiens), sequence (P19793 whole entry, looked up, the tested form may be a part): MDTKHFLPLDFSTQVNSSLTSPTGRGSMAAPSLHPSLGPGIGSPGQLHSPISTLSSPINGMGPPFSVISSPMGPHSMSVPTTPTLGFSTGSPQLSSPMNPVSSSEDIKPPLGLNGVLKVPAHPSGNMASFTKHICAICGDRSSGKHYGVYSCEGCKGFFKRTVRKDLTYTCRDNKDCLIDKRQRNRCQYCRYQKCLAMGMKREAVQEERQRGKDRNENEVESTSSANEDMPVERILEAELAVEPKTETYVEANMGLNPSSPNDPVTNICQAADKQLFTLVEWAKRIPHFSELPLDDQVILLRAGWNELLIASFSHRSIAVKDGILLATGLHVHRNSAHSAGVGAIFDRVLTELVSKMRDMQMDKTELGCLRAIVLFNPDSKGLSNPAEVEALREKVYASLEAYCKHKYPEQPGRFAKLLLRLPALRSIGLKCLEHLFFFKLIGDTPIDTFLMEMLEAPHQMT
Outline: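 Interaction of Nurr1 with RXRα read as reconstituted reporter fluorescence in a HEK293T fragment-complementation system, 8 h post-treatment; increase over DMSO baseline analysed.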

[6] = molecular target: Peroxisome proliferator-activated receptor gamma (Homo sapiens) (UniProt P37231); test: OT_PPARg_PPARgSRC1_0480: Odyssey Thera (OT) 8-hour Protein-Complementation Assay for Peroxisome Proliferator-activated Receptor Gamma / SRC-1 Co-activator (AID 2283387)
Peroxisome proliferator-activated receptor gamma (Homo sapiens), sequence (P37231 whole entry, looked up, the tested form may be a part): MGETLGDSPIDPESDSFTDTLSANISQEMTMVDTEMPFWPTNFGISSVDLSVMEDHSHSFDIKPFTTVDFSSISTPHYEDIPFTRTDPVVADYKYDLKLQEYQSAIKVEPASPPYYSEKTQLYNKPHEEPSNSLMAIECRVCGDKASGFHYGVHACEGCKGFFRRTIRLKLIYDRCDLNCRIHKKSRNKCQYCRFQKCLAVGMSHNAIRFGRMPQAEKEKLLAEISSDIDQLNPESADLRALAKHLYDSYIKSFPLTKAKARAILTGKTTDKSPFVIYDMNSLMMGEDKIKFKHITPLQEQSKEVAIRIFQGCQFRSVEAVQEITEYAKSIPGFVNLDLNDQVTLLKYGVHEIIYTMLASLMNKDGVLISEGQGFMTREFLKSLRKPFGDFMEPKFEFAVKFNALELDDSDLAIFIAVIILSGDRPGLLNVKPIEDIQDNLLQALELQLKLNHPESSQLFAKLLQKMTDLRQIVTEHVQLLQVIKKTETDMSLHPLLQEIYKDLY
Outline: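 Split-YFP (IFP1/IFP2) PPARg/SRC-1 reporter, HEK293T, 37 °C, 5% CO2; 8 h compound; formaldehyde fix + Draq5; high-content imaging, N/C ratio, ≥350 cells/image, positive direction vs DMSO.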

[7] = molecular target: Peroxisome proliferator-activated receptor gamma (Homo sapiens) (UniProt P37231); test: OT_PPARg_PPARgSRC1_1440: Odyssey Thera (OT) 24-hour Protein-Complementation Assay for Peroxisome Proliferator-activated Receptor Gamma/ SRC-1 Co-activator (AID 2283388)
Outline: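 HEK293T transiently transfected with PPARg/SRC-1 split-Venus YFP fusions 48 h before dosing, then treated 24 h at 37C. Fixed cells imaged; nuclear/cytoplasmic 488 nm fluorescence ratio, gain of signal versus DMSO.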

[8] = molecular target: Bile acid receptor (Homo sapiens) (UniProt Q96RI1); test: OT_FXR_FXRSRC1_1440: Odyssey Thera (OT) 24-hour HEK293T Protein-Complementation Assay for Farnesoid X receptor/SRC-1 Co-activator (AID 2283384)
Outline: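 Protein-fragment complementation: FXR and SRC-1 fused to reporter fragments that reassemble on interaction, read by fluorescence intensity. Human HEK293T cells measured 24 h post-dose; positive-direction fit versus DMSO.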

[9] = molecular target: Retinoic acid receptor RXR-alpha (Homo sapiens) (UniProt P19793); test: OT_NURR1_NURR1RXRa_1440: Odyssey Thera (OT) 24-hour HEK293T Protein Complementation Assay for Nurr1/retinoid X receptor (RXR) (AID 2283386)
Outline: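 Gain in fluorescence, fitted relative to DMSO, reflects Nurr1–RXRα association in HEK293T cells after 24 h dosing. Bait and prey are each linked to a reporter-protein fragment that reassembles on interaction.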

[10] = molecular target: mouse Estrogen Receptor alpha (Era), Esr1 (gene 13982) (UniProt P19785); test: NVS_NR_mERa: NovaScreen (NVS) Nuclear Receptor Binding Assay for mouse Estrogen Receptor alpha (Era) (AID 2283378);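 also: hit means loss of bound radioligand signal relative to DMSO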
mouse Estrogen Receptor alpha (Era), Esr1 (gene 13982), sequence (P19785 whole entry, looked up): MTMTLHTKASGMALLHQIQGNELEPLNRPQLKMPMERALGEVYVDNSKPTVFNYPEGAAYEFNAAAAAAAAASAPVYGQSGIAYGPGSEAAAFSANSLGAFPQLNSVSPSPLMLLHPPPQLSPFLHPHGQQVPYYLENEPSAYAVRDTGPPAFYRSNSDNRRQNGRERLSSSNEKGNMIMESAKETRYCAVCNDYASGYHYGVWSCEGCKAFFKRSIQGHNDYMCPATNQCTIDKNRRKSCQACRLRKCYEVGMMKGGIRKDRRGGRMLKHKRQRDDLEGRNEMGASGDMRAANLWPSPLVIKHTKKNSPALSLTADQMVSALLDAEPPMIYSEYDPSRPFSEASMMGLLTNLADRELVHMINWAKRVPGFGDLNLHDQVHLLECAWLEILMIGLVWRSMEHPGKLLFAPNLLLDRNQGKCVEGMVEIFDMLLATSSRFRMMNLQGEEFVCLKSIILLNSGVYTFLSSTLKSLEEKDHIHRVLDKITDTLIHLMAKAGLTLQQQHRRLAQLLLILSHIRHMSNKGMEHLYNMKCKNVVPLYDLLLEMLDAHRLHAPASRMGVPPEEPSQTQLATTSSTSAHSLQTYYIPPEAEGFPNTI
Outline: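 Cell-free radioligand competitive displacement binding, read by filter-based scintillation counting 18 h after dosing. Primary screen run in duplicate at 25 uM, actives retested in concentration series; loss of signal versus DMSO.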

[11] = CEETOX_H295R_11DCORT: CeeTox H295R High-throughput Steroidogenesis Assay for 11-Deoxycortisol (11DCORT) (AID 2283432; active = hit-call score of the fitted dose curve at least 0.9, where 1 is the maximum; inactive = score below 0.9;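 also: 11-deoxycortisol secreted into the medium measured by LC-MS/MS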); conditions: actives raise or lower the signal
Outline: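 Steroidogenesis in human H295R cells: 48 h chemical exposure after forskolin priming, 11-deoxycortisol measured by LC-MS/MS.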

[12] = CEETOX_H295R_OHPREG: CeeTox H295R High-throughput Steroidogenesis Assay for OH-Pregnenolone (OHPREG) (AID 2283434; active = hit-call score of the fitted dose curve at least 0.9, where 1 is the maximum; inactive = score below 0.9); conditions: actives raise or lower the signal
Outline: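 H295R, 10 uM forskolin pre-stim 48 h; test chemical 48 h, 0.1% DMSO final. MTBE extraction, reverse-phase C18 HPLC-ESI+ MS/MS of medium. Gain/loss vs DMSO; viability by MTT in same wells.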

[13] = CEETOX_H295R_OHPROG: CeeTox H295R High-throughput Steroidogenesis Assay for OH-Progesterone (OHPROG) (AID 2283435; active = hit-call score of the fitted dose curve at least 0.9, where 1 is the maximum; inactive = score below 0.9;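 also: 17alpha-hydroxyprogesterone secreted into medium measured by HPLC-MS/MS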); conditions: actives raise or lower the signal
Outline: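 Medium steroid levels read by LC-MS/MS after 48 h chemical treatment (0.1% DMSO) of human adrenal H295R cells that had been forskolin-primed (10 uM, 48 h). Gain or loss fitted against DMSO; MTT cytotoxicity checked per well.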

[14] = CEETOX_H295R_CORTIC: CeeTox H295R High-throughput Steroidogenesis Assay for Corticosterone (CORTIC) (AID 2283437; active = hit-call score of the fitted dose curve at least 0.9, where 1 is the maximum; inactive = score below 0.9;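 also: corticosterone secreted into medium quantified by mass spectrometry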); conditions: actives raise or lower the signal
Outline: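 48 h forskolin (10 uM) prestim, then 48 h chemical exposure, final DMSO 0.1%. Readout: corticosterone in medium by LC-MS/MS after MTBE extraction. Gain/loss fit vs DMSO; MTT viability in same wells.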

[15] = CEETOX_H295R_CORTISOL: CeeTox H295R High-throughput Steroidogenesis Assay for Cortisol (AID 2283438; active = hit-call score of the fitted dose curve at least 0.9, where 1 is the maximum; inactive = score below 0.9;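 also: cortisol secreted into medium quantified by LC-MS/MS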); conditions: actives raise or lower the signal
Outline: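 Cortisol measured by HPLC-MS/MS after MTBE extraction of medium from H295R cells exposed 48 h to chemical (0.1% DMSO), following 48 h prestimulation with 10 uM forskolin. Viability assessed by MTT in the same wells.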

[16] = CEETOX_H295R_ESTRADIOL: CeeTox H295R High-throughput Steroidogenesis Assay for Estradiol (AID 2283440; active = hit-call score of the fitted dose curve at least 0.9, where 1 is the maximum; inactive = score below 0.9;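 also: estradiol secreted into medium quantified by LC-MS/MS after dansyl derivatisation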); conditions: actives raise or lower the signal
Outline: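 H295R cells pre-stimulated 48 h with 10 uM forskolin, then exposed 48 h to chemical in 0.1% DMSO. Medium estradiol quantified by MTBE extraction, dansyl derivatisation and HPLC-MS/MS; bidirectional fit versus DMSO; MTT viability required >/=70%.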

In the case of `OCc1ccco1`, the outcome [1] is reported as “inactive”, the outcome [2] is reported as “inactive” and the outcome [3] is reported as “inactive”. For the same compound, the outcome [4] was “inactive”, the outcome [5] was “inactive” and the outcome [6] was “inactive”. The outcome [7] was “inactive”.

For `c1cc[c]([Hg][c]2ccccc2)cc1`, the outcome [1] was “inactive”, the outcome [2] was “inactive” and the outcome [3] was “inactive”. For the same compound, the AC50 [4] was 29 µM (active), the AC50 [8] was 51.6 µM (active) and the AC50 [5] was 29.7 µM (active). The AC50 [9] was 63.4 µM (active), the outcome [6] was “inactive” and the AC50 [7] was 50 µM (active).

In the case of `O=S(=O)(c1ccc(Cl)cc1)c1ccc(Cl)cc1`, the outcome [1] is reported as “inactive”, the outcome [2] is reported as “inactive” and the outcome [3] is reported as “inactive”. For the same compound, the outcome [9] was “inactive”, the outcome [6] was “inactive” and the outcome [7] was “inactive”.

In the case of `C[C@]12CC[C@H](O)CC1=CC[C@@H]1[C@@H]2CC[C@]2(C)C(=O)CC[C@@H]12`, the AC50 [10] is reported as 2.17 µM (active), the AC50 [1] is reported as 3.34 µM (active) and the outcome [5] is reported as “inactive”. The outcome [9] was “inactive”, the outcome [7] was “inactive” and the AC50 [11] was 41.1 µM (active). The AC50 [12] was 14.1 µM (active), the AC50 [13] was 1.13 µM (active) and the outcome [14] was “inactive”. For the same compound, the AC50 [15] was 7.72 µM (active) and the outcome [16] was “inactive”.

With `O=C1C(Cl)=C(Cl)C(=O)c2ccccc21` the outcome [1] was “inactive”, the outcome [2] was “inactive” and the outcome [3] was “inactive”. For the same compound, the AC50 [5] was 11.4 µM (active), the AC50 [6] was 11.8 µM (active) and the AC50 [7] was 11.8 µM (active).

For `NNC(=S)NN`, the AC50 [10] was 0.0993 µM (active), the outcome [1] was “inactive” and the outcome [2] was “inactive”. The outcome [3] was “inactive”, the outcome [9] was “inactive” and the outcome [6] was “inactive”. For the same compound, the outcome [7] was “inactive”, the AC50 [12] was 50 µM (active) and the AC50 [13] was 50 µM (active). The outcome [16] was “inactive”.

For `CC(C#N)CCC#N` (stereo not given), the outcome [1] was “inactive”, the outcome [2] was “inactive” and the outcome [3] was “inactive”. For the same compound, the outcome [9] was “inactive”, the outcome [6] was “inactive” and the outcome [7] was “inactive”.

With `O=[N+]([O-])c1ccc(O)c([N+](=O)[O-])c1` the outcome [1] was “inactive”, the outcome [2] was “inactive” and the outcome [3] was “inactive”. The outcome [5] was “inactive”, the outcome [6] was “inactive” and the outcome [7] was “inactive”.

For `COc1cc(OC)nc(NC(=O)NS(=O)(=O)c2ncccc2C(=O)N(C)C)n1`, the outcome [1] was “inactive”, the outcome [2] was “inactive” and the outcome [3] was “inactive”. For the same compound, the outcome [5] was “inactive”, the outcome [9] was “inactive” and the outcome [6] was “inactive”. For the same compound, the outcome [7] was “inactive”.

With `C=C(C)C#N` the outcome [1] was “inactive”, the outcome [2] was “inactive” and the outcome [3] was “inactive”. The outcome [4] was “inactive” and the outcome [9] was “inactive”.

For `O=C(Nc1ccc2[nH]ccc2c1)c1cc2cc(F)ccc2n1Cc1cccc(F)c1`, the outcome [1] was “inactive”, the outcome [2] was “inactive” and the outcome [3] was “inactive”. The outcome [4] was “inactive”, the outcome [6] was “inactive” and the outcome [7] was “inactive”. For the same compound, the AC50 [11] was 3.48 µM (active), the AC50 [12] was 1.11 µM (active) and the AC50 [13] was 0.124 µM (active). The outcome [14] was “inactive”, the AC50 [15] was 4.26 µM (active) and the outcome [16] was “inactive”.
